# Data: the supplement of paper PMC8728848
# The entries come from a sample that favours the strongest signals as a whole.
# B1: Threefoil (Haloarcula marismortui) (protein)
# chain: GSSHHHHHHHHHHSSGLVPRGSHMGDGYYKLVARHSGKALDVENASTSDGANVIQYSYSGGDNQQWRLVDLGDGYYKLVARHSGKALDVENASTSDGANVIQYSYSGGDNQQWRLVDLGDGYYKLVARHSGKALDVENASTSDGANVIQYSYSGGDNQQWRLVDL
# Columns and labels:
# Test in all cases: glycan array binding signal (z-score within array); higher = stronger binding
# Details in all cases: glycan notation: IUPAC condensed, linker removed
# [1] = biological target: Gal(b1-4)GlcNAc(b1-3)Gal(b1-4)GlcNAc(b1-3)Gal(b1-4)GlcNAc(b1-3)Gal(b1-4)GlcNAc(b1-3)Gal(b1-4)GlcNAc(b1-2)Man(a1-3)[Gal(b1-4)GlcNAc(b1-3)Gal(b1-4)GlcNAc(b1-3)Gal(b1-4)GlcNAc(b1-3)Gal(b1-4)GlcNAc(b1-3)Gal(b1-4)GlcNAc(b1-2)Man(a1-6)]Man(b1-4)GlcNAc(b1-4)[Fuc(a1-6)]GlcNAc
# Procedure, shortened: (§1)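 Columns mapping to the same glycan were averaged after glycan names were converted to IUPAC-condensed notation. The data come from 3228 arrays in the Consortium for Functional Glycomics database, limited to those with an available protein sequence. Binding is reported as a within-array Z-score averaged across arrays of one protein sequence and across linkers.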
# [2] = biological target: Gal(b1-4)GlcNAc(b1-3)Gal(b1-4)GlcNAc(b1-3)Gal(b1-4)GlcNAc(b1-3)Gal(b1-4)GlcNAc(b1-3)Gal(b1-4)GlcNAc(b1-2)[Gal(b1-4)GlcNAc(b1-3)Gal(b1-4)GlcNAc(b1-3)Gal(b1-4)GlcNAc(b1-3)Gal(b1-4)GlcNAc(b1-3)Gal(b1-4)GlcNAc(b1-6)]Man(a1-6)[Gal(b1-4)GlcNAc(b1-3)Gal(b1-4)GlcNAc(b1-3)Gal(b1-4)GlcNAc(b1-3)Gal(b1-4)GlcNAc(b1-3)Gal(b1-4)GlcNAc(b1-2)Man(a1-3)]Man(b1-4)GlcNAc(b1-4)[Fuc(a1-6)]GlcNAc
# Procedure, shortened: as §1
# [3] = biological target: Gal(b1-4)GlcNAc(b1-3)[Fuc(a1-3)GlcNAc(b1-6)]Gal(b1-4)Glc
# Procedure, shortened: as §1
# [4] = biological target: Gal(b1-4)GlcNAc(b1-6)[Gal(b1-4)GlcNAc(b1-3)]GalNAc
# Procedure, shortened: as §1
# Gal3S(b1-4)GlcNAc = biological target: Gal3S(b1-4)GlcNAc
# Procedure, shortened: as §1
# [5] = biological target: Gal3S(b1-4)[Fuc(a1-3)]GlcNAc6S
# Procedure, shortened: as §1
# Gal6P(b1-4)GlcNAc = biological target: Gal6P(b1-4)GlcNAc
# Procedure, shortened: as §1
# [6] = biological target: GalNAc(a1-3)GalNAc(a1-3)Gal(a1-4)Gal(b1-4)GlcNAc
# Procedure, shortened: as §1
# GalNAc(b1-4)GlcNAc = biological target: GalNAc(b1-4)GlcNAc
# Procedure, shortened: as §1
# [7] = biological target: Glc(a1-6)Glc(a1-6)Glc(a1-6)Glc
# Procedure, shortened: as §1
# [8] = biological target: GlcNAc(a1-4)Gal(b1-4)GalNAc
# Procedure, shortened: as §1
# [9] = biological target: GlcNAc(a1-4)Gal(b1-4)GlcNAc(b1-3)Gal(b1-4)GlcNAc(b1-3)Gal(b1-4)GlcNAc
# Procedure, shortened: as §1
# [10] = biological target: GlcNAc(b1-2)Man(a1-3)[GlcNAc(b1-4)][GlcNAc(b1-2)Man(a1-6)]Man(b1-4)GlcNAc(b1-4)[Fuc(a1-6)]GlcNAc
# Procedure, shortened: as §1
# GlcNAc(b1-3)Gal(b1-4)Glc = biological target: GlcNAc(b1-3)Gal(b1-4)Glc
# Procedure, shortened: as §1
# [11] = biological target: GlcNAc(b1-3)Gal(b1-4)GlcNAc(b1-2)Man(a1-3)[GlcNAc(b1-3)Gal(b1-4)GlcNAc(b1-2)Man(a1-6)]Man(b1-4)GlcNAc(b1-4)[Fuc(a1-6)]GlcNAc
# Procedure, shortened: as §1
# [12] = biological target: GlcNAc(b1-6)Gal(b1-4)GlcNAc
# Procedure, shortened: as §1
# GlcNAc(b1-6)GalNAc = biological target: GlcNAc(b1-6)GalNAc
# Procedure, shortened: as §1
# Man(b1-4)GlcNAc = biological target: Man(b1-4)GlcNAc
# Procedure, shortened: as §1
# [13] = biological target: Neu5Ac(a2-3)Gal(b1-3)GalNAc(b1-4)[Neu5Ac(a2-8)Neu5Ac(a2-3)]Gal(b1-4)Glc
# Procedure, shortened: as §1
# [14] = biological target: Neu5Ac(a2-3)Gal(b1-3)GlcNAc(b1-3)Gal(b1-3)GlcNAc
# Procedure, shortened: as §1
# [15] = biological target: Neu5Ac(a2-3)Gal(b1-3)GlcNAc(b1-3)GalNAc
# Procedure, shortened: as §1
# [16] = biological target: Neu5Ac(a2-3)Gal(b1-3)GlcNAc6S
# Procedure, shortened: as §1
# [17] = biological target: Neu5Ac(a2-3)Gal(b1-4)GlcNAc6S
# Procedure, shortened: as §1
# [18] = biological target: Neu5Ac(a2-3)Gal(b1-4)[Fuc(a1-3)]GlcNAc(b1-6)[Neu5Ac(a2-3)Gal(b1-3)]GalNAc
# Procedure, shortened: as §1
# [19] = biological target: Neu5Ac(a2-3)[GalNAc(b1-4)]Gal(b1-4)Glc
# Procedure, shortened: as §1
# [20] = biological target: Neu5Ac(a2-6)Gal(b1-4)GlcNAc(b1-3)Gal(b1-4)GlcNAc(b1-3)Gal(b1-4)GlcNAc
# Procedure, shortened: as §1
# [21] = biological target: Neu5Ac(a2-6)Gal(b1-4)GlcNAc(b1-3)GalNAc
# Procedure, shortened: as §1
# [22] = biological target: Neu5Ac(a2-6)GlcNAc(b1-4)GlcNAc(b1-4)GlcNAc
# Procedure, shortened: as §1
# [23] = biological target: Neu5Ac(a2-8)Neu5Ac(a2-3)[Gal(b1-3)GalNAc(b1-4)]Gal(b1-4)Glc
# Procedure, shortened: as §1
# [24] = biological target: Neu5Ac(b2-6)Gal(b1-4)GlcNAc
# Procedure, shortened: as §1
binder,measurement,setting,value
B1,glycan array binding signal (z-score),[1],2.83
same,glycan array binding signal (z-score),[2],3.49
same,glycan array binding signal (z-score),[3],3.85
same,glycan array binding signal (z-score),[4],0.738
same,glycan array binding signal (z-score),Gal3S(b1-4)GlcNAc,-0.158
same,glycan array binding signal (z-score),[5],-0.038
same,glycan array binding signal (z-score),Gal6P(b1-4)GlcNAc,-0.211
same,glycan array binding signal (z-score),[6],-0.227
same,glycan array binding signal (z-score),GalNAc(b1-4)GlcNAc,-0.003
same,glycan array binding signal (z-score),[7],-0.157
same,glycan array binding signal (z-score),[8],-0.271
same,glycan array binding signal (z-score),[9],-0.208
same,glycan array binding signal (z-score),[10],-0.223
same,glycan array binding signal (z-score),GlcNAc(b1-3)Gal(b1-4)Glc,-0.299
same,glycan array binding signal (z-score),[11],-0.052
same,glycan array binding signal (z-score),[12],0.035
same,glycan array binding signal (z-score),GlcNAc(b1-6)GalNAc,-0.181
same,glycan array binding signal (z-score),Man(b1-4)GlcNAc,0.763
same,glycan array binding signal (z-score),[13],-0.245
same,glycan array binding signal (z-score),[14],-0.139
same,glycan array binding signal (z-score),[15],-0.266
same,glycan array binding signal (z-score),[16],-0.17
same,glycan array binding signal (z-score),[17],-0.364
same,glycan array binding signal (z-score),[18],0.108
same,glycan array binding signal (z-score),[19],-0.269
same,glycan array binding signal (z-score),[20],-0.154
same,glycan array binding signal (z-score),[21],-0.163
same,glycan array binding signal (z-score),[22],-0.141
same,glycan array binding signal (z-score),[23],-0.146
same,glycan array binding signal (z-score),[24],-0.309
